# Assay outcomes from PubChem.
# Insulin prom up: MIN6 insulin promoter up-regulation; 0.3% of 190,000 active; MIN6 insulin promoter-GFP reporter, high-content imaging; hits give high values; z-score at 5 µM;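 active = z-score above 3 at 5 µM with at least 500 cells counted in the well; inconclusive = wells under 500 cells, flagged as cytotoxic or low count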
# ROMK primary: modulators of human ROMK potassium channel | P48048 | Tet-inducible ROMK, thallium flux fluorescence; actives lie on both sides | B-score at 10 µM | 2% of 130,000 active;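 active = signal ratio slope over the read window, or its plate-corrected B-score, at least 3 SD from the plate mean, either direction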;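 also: B-score of the F/F0 ratio slope over 7 to 12 s after thallium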
# Target sequence (P48048 whole entry, looked up): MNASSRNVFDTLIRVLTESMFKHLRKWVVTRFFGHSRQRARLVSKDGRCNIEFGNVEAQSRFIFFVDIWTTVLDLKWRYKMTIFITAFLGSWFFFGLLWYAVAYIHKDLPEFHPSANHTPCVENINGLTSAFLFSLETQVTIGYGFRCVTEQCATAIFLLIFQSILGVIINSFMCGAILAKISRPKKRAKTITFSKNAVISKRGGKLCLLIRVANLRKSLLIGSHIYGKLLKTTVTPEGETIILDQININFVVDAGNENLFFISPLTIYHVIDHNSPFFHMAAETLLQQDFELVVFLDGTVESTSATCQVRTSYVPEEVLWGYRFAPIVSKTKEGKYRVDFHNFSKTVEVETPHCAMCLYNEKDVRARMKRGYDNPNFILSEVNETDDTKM
# INS promoter inh: TRM-6 insulin promoter activity inhibition | TRM-6 cells (human fetal islet line), insulin promoter-eGFP reporter, imaging; reporter expression induced with tamoxifen | inhibition, % at 2 µM | 0.9% of 130,000 active | AID 1273;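 active = inhibition above the mean plus 3 SD, with well images judged a real hit on visual review, cut at about 60% in these data, passing the limit was not always enough; inconclusive = inhibition over the cutoff but images rejected on review; inactive = inhibition not above the cutoff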
# KCC2 mod: modulates chloride dependent transport by human KCC2. AID 1456. KCC2 cells, thallium flux FluoZin-2 fluorescence. 2.2% of 190,000 active. Q9H2X9. B-score of Tl+ flux slope (higher = more flux/activation; lower = inhibition) at 10 µM;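 active = thallium flux slope and its plate-corrected score both differing from the plate sample mean at a set confidence after two filtering rounds, in either direction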;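 also: slope of fluorescence scaled to starting intensity during 10 to 20 s after thallium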
# WT yeast gro inh: growth inhibition of WT yeast, mitochondrial fusion screen; mitochondrial fusion phenotypic screen, WT strain; inhibition, % at 10 µM; 2.1% of 190,000 active; AID 1362; in the data active = inhibition above about 58%; tested in S. cerevisiae
# L major viab: Leishmania major promastigote growth inhibition | inhibition, % at 10 µM | 9% of 200,000 active | AID 1063 | Leishmania major promastigotes, resazurin fluorescence viability; in the data active = inhibition above about 50%;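 also: promastigotes grown with compound for 44 hours at 28 °C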
# * marks the source's active call; other numbers are inactive results; ? = inconclusive; / = not tested or not shown. Shown are actives, neighbours in structure and some others; about 12% of the full set was active somewhere.
SMILES,Insulin prom up,ROMK primary,INS promoter inh,KCC2 mod,WT yeast gro inh,L major viab
Cc1ccc(C)c(NC(=S)N=Nc2c(O)n(C)c3ccc(S(=O)(=O)N4CCOCC4)cc23)c1,-0.06,/,41,5.7*,28,13
CCC1(C)N=C(N)Nc2nc3cc(C)c(C)cc3n21 (stereo not drawn),-0.42,/,/,-0.35,/,/
CC(NC(=O)Cn1cccc1C(=O)c1ccccc1)c1ccc2c(c1)OCCO2 (stereo not drawn),/,-0.6,/,-1.5,5,89*
O=C(CCc1nnc(-c2ccccc2)o1)NCc1cc(F)ccc1F,-0.46,0.69,/,-0.67,-12,-3
CCCC(C)C(=O)NCc1ccc2c(c1)OCO2 (stereo not drawn),0.02,0.041,-3,/,32,-3
CC1CCCC(C)N1/N=C/c1ccccc1C(=O)O (stereo not drawn),2,-0.91,72*,0.042,-10,3
Cc1cccc(N2CCN(C(=O)CCNC(=O)Cn3ccc4ccccc4c3=O)CC2)c1C,-0.58,-2,20,/,11,7
O=C(Nc1nnc(-c2ccc(F)cc2)o1)c1cc(Cl)sc1Cl,0.13,3.2*,-257,54*,64,62*
Cc1cccc(-c2noc(CN(C(=O)C34CC5CC(CC(C5)C3)C4)C(C)C)n2)c1,0.41,-0.77,-49,-0.31,22,5
COc1ccc(C2=Nc3ccccc3OC2)cc1,/,0.084,-14,-1.2,55,98*
Cc1cc(Cl)ccc1OC(C)C(=O)NCCCn1ccnc1 (stereo not drawn),0.35,1,-94,-0.64,0,-3
COc1ccccc1-c1nc2n(n1)C(c1cccs1)C(C(=O)Nc1cccnc1)=C(C)N2 (stereo not drawn),0.25,0.86,9,-0.028,-2,99*
COc1cccc(OCCCCCCN2CCOCC2)c1,-0.81,0.058,-31,0.015,12,100*
O=C(c1ccc(F)cc1)C(CN1CCOCC1)c1ccccc1 (stereo not drawn),-4.3,-0.72,/,1.5,81*,101*
CCOC(=O)C1CCCN(CCC(C)c2ccccc2)C1 (stereo not drawn),-0.05,/,0,-0.39,-4,78*
Cc1cc(N2CCN(c3nc(-c4ccccc4)cs3)CC2)c2ccccc2n1,-1.1,-0.018,/,0.26,70*,12
Cc1nc(NC(=O)c2ccccc2)sc1-c1csc(NCc2ccccc2)n1,-1.5,0.53,/,-3.3,38,86*
CCOc1cc(/C=N/O)ccc1OCc1ccc([N+](=O)[O-])cc1,0.05,/,-10,-1.6,-2,58*
NS(=O)(=O)c1cccc(NC(=O)CSc2nc3ccc(Cl)cc3[nH]2)c1,-0.13,0.33,-42,-1.2,3,2
CCOC(=O)N1CCN(c2c(NCc3cccs3)c(=O)c2=O)CC1,0.58,/,/,-0.056,-5,0
COc1ccc(NC(=O)CC2Nc3cc(C)c(C)cc3NC2=O)c([N+](=O)[O-])c1 (stereo not drawn),1.4,-0.98,/,1.4,7,-2
Cc1ccc2nc(Nc3nc(CSc4nnc(C)s4)cc(=O)[nH]3)nc(C)c2c1,-0.36,-1,/,-1.2,20,38
CCOc1ccc(Cl)cc1/C=N/NC(=O)CNC(=O)c1ccccc1,0.82,/,-30,-0.33,12,0
Cc1cc(SCC(=O)NC(=O)NCc2ccco2)nc2ccccc12,-0.77,/,/,0.26,4,0
COc1ccc(C(=S)N2CCN(C)CC2)cc1,/,-1,16,1.4,/,85*
SMILES,Insulin prom up,ROMK primary,INS promoter inh,KCC2 mod,WT yeast gro inh,L major viab
Cc1ccc(C(=O)CC(=O)COc2ccc(Cl)cc2)cc1,0.69,/,27,21*,1,66*
Cc1cccc(OCC(=O)Nc2ccc3c(c2)OCO3)c1C,-0.07,-0.59,/,-0.062,2,73*
CC(C)NC(=O)c1cnc(N2CCN(c3ccccn3)CC2)c2ccccc12,-0.64,-1,29,/,-8,3
COc1ccc(C2C(C(=O)N3CCCC3)c3cc(OC)c(OC)cc3C(=O)N2C)cc1OC (stereo not drawn),-0.06,0.61,6,0.059,5,-3
Cc1c(C(=O)NCCSCc2ccccc2Cl)cccc1[N+](=O)[O-],-0.21,/,26,-1.8,13,33
CN(C(=O)Nc1ccc(Cl)c(Cl)c1)c1ccccc1C(=O)O,0.96,0.088,-27,0.78,72*,-5
O=C(COc1ccccc1)OCc1csc(Nc2ccccc2)n1,0,/,36,0.11,29,49
COc1ccc(C2C(C#N)=C(N)N(c3sc4c(c3C#N)CCCC4)C3=C2C(=O)CC(C)(C)C3)cc1OC (stereo not drawn),0.17,0.66,-8,-0.55,6,21
O=C(NC1CC1)C1CCN(C2CCN(C(=O)/C=C/c3cccs3)CC2)CC1,-0.08,-0.47,/,1.1,2,87*
O=C(COc1ccccc1)NNC(=S)NC(=O)c1ccc(Cl)cc1Cl,/,/,62,22*,56,-8
CCOC(=O)N1CCN(CC(O)COC(CC)c2ccccc2)CC1 (stereo not drawn),-0.12,/,/,/,-8,91*
CC(=O)c1cc(C#N)c(Oc2ccccc2)nc1C,/,/,/,0.15,/,-1
Cc1nc2c(o1)CCc1ccccc1C2O (stereo not drawn),/,-0.33,-21,0.085,12,-5
Cc1ccc(C(C)C)c(OC(=O)/C=C/c2ccccc2)c1,0.02,/,-27,-0.026,79*,-8
COC(=O)c1ccc(NC(=O)Cc2ccc(F)cc2)cc1,-0.72,-0.11,/,-0.42,0,68*
CC(=O)c1c(C(C)=O)c(C)n(-c2ccc3ncccc3c2)c1C,0.05,/,/,-1,4,3
C1=C(CCNc2ncnc3c2[nH]c2ccccc23)CCCC1,-2,-1.8,35,-2.5,87*,98*
COc1ccc(CCn2nnnc2C(CC(C)C)N2CCC(C(N)=O)CC2)cc1OC (stereo not drawn),/,/,/,-0.032,-6,-9
Cn1c(SCC(=O)c2ccc3c(c2)NC(=O)CO3)nc2ccccc21,/,-0.00023,-55,-0.88,1,-3
Cc1onc(-c2ccccc2Cl)c1C(=O)Nc1nnc(-c2ccc(F)cc2)s1,-0.48,/,/,-0.41,51,-10
CCn1nc(C)c(C(=O)Nc2cc(Oc3cc(C)cc(C)c3)cc([N+](=O)[O-])c2)c1C,-0.06,1,-10,0.01,69*,10
Cc1nccc(-c2cccc(NC(=O)Nc3ccc(Cl)cc3)c2)n1,0.15,/,/,-0.2,/,/
CSc1nc2[nH]ncc2c(=O)[nH]1,0.08,-0.016,-40,1.9,2,-10
Cc1ccc(C)c(N/N=C2\CCCNC2=O)c1,1.2,-0.67,0,-0.78,-1,78*
Clc1ccc(C(c2nnnn2C2CCCC2)N2CCN(c3nc4ccccc4s3)CC2)cc1 (stereo not drawn),/,-0.068,-12,-0.96,/,97*
CN(C)CCCCNCCCNC(=O)/C=N\O,?,0.18,-42,0.75,-8,-3
COC(=O)c1c(NC(=O)c2ccccc2)sc(C(N)=O)c1C,-0.57,0.095,/,0.19,-7,-9
COc1cc(OC)c(NS(=O)(=O)c2cccc(C(=O)OCC(=O)NCC3CCCO3)c2)cc1Cl (stereo not drawn),0.3,-0.54,/,1.1,-16,80*
Cc1ccc(C(O)(c2ccccc2)c2ccccc2C(C)N(C)C)c(C)c1 (stereo not drawn),-1.6,/,/,-0.26,60,100*
COc1ccc(NC(=O)c2cccc(S(=O)(=O)Nc3ccc(Br)cc3)c2)cn1,-0.55,/,/,-1.3,27,7
